PubChem BioAssay (Tox21)
Where “and” joins values, the source holds several entries; their conditions need not be identical. Equal entries are not always repeated. Inconclusive results are not listed. Where a structure was tested more than once in an assay, its records may differ in their call. Calls of active or inactive are those of the source. Unless noted, calls follow the shape of the dose curve; as a rule, active = well fitted curve in the direction sought with a large enough effect in the repeat runs; inconclusive = weak or mixed curves; inactive = no such curve, though single readings can be large; an effect the other way counts as inactive or inconclusive.

Assays:
[1] = qHTS assay to identify aromatase inhibitors - cell viability counter screen (AID 743084);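 also: cells stimulated with testosterone during compound exposure; nearly all actives have a fitted effect of over 55% in size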; also: potency is read from the fitted curve at half-maximal effect
[2] = molecular target: Aryl hydrocarbon receptor (Homo sapiens) (UniProt P35869); assay: qHTS assay to identify small molecule that activate the aryl hydrocarbon receptor (AhR) signaling pathway (AID 743085);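 also: HG2L7.5c1 human HepG2 liver cells with stably integrated DRE-driven firefly reporter; series mostly up to about 70 µM; nearly all actives have a fitted effect of over 15% in size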
Sequence of Aryl hydrocarbon receptor (Homo sapiens) (P35869 whole entry, looked up): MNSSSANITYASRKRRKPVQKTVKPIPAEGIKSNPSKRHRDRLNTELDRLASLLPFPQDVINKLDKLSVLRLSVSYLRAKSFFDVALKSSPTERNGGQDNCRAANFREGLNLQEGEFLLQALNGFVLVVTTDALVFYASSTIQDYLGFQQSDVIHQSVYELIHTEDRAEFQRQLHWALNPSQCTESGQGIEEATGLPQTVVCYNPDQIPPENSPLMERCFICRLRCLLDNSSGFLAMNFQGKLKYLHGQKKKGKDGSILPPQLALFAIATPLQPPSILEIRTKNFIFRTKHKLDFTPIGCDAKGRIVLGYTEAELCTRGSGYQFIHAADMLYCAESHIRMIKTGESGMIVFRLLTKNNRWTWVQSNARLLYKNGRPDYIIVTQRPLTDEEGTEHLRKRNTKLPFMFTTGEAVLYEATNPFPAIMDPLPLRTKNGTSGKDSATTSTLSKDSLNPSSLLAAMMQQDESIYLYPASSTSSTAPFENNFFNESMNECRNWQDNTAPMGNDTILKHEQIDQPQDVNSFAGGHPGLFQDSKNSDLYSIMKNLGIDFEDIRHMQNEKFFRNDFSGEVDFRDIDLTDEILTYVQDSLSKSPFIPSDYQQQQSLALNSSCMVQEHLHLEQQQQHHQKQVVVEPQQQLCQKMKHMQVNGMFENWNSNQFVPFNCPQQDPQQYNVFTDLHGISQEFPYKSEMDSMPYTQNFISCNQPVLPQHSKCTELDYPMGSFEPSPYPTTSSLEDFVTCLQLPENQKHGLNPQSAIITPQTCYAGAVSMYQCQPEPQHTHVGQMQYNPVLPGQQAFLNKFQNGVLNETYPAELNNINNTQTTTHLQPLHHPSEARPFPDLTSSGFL
In short: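 Luminescence (ONE-Glo) from a dioxin-responsive-element luciferase reporter in HG2L7.5c1 HepG2 cells after 24 hr compound exposure at 37C; viability measured by CellTiter-Fluor fluorescence beforehand.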

[3] = qHTS assay to identify small molecule that activate the aryl hydrocarbon receptor (AhR) signaling pathway - cell viability counter screen (AID 743086); also: nearly all actives have a fitted effect of over 45% in size; also: potency is read from the fitted curve at half-maximal effect
In short: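 Cytotoxicity counter screen: CellTiter-Fluor signal (30 min, 37 C) in 4000 HepG2 cells/well carrying the DRE-luciferase reporter, following 24 h compound exposure at 37 C.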

[4] = qHTS assay to identify small molecule antagonists of the peroxisome proliferator-activated receptor gamma (PPARg) signaling pathway - cell viability counter screen (AID 743194); also: nearly all actives have a fitted effect of over 55% in size; also: potency is read from the fitted curve at half-maximal effect
In short: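 Viability was measured as CellTiter-Glo luminescence in GeneBLAzer PPARg UAS-bla HEK293H cells. These cells had been exposed 17 h at 37 C to compounds together with rosiglitazone at 50 nM final, with the beta-lactamase readout taken in the same wells.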

[5] = qHTS assay for small molecule agonists of the antioxidant response element (ARE) signaling pathway - cell viability counter screen (AID 743203; calls by dose curve; also: nearly all actives have a fitted effect of over 55% in size; also: potency is read from the fitted curve at half-maximal effect)
In short: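 CellSensor ARE-bla HepG2 cells, 2,000 per well, rested 5 hrs at 37C/5% CO2, then exposed to compound in DMSO for 16 hrs; viability read as CellTiter-Glo luminescence after 30 min at room temperature, in the reporter wells.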

[6] = qHTS assay for small molecule activators of the heat shock response signaling pathway - cell viability counter screen (AID 743209); also: nearly all actives have a fitted effect of over 50% in size; also: potency is read from the fitted curve at half-maximal effect
In short: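 CellSensor HSE-bla HeLa cells, plated overnight at 37 C/5% CO2, were exposed to compounds in DMSO for 5 h at 37 C. Viability was then read in the same wells by CellTiter-Glo luminescence after 30 min at room temperature.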

[7] = molecular target: Peroxisome proliferator-activated receptor delta (Homo sapiens) (UniProt Q03181); assay: qHTS assay to identify small molecule agonists of the peroxisome proliferator-activated receptor delta (PPARd) signaling pathway (AID 743212; calls by dose curve)
Sequence of Peroxisome proliferator-activated receptor delta (Homo sapiens) (Q03181 whole entry, looked up): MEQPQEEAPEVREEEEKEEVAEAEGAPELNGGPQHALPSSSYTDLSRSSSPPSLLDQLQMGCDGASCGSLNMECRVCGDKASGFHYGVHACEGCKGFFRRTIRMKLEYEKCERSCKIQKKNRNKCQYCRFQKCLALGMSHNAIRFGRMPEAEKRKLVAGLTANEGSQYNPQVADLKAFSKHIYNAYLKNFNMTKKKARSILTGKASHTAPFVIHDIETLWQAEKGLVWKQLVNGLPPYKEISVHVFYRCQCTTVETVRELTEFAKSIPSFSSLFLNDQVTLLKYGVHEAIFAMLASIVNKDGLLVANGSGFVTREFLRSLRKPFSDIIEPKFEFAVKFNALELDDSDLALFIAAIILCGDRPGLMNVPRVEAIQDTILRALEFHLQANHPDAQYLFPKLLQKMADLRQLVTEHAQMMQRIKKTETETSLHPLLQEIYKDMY
In short: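 HEK293H UAS-bla reporter cells, human PPARd system; compounds delivered in DMSO after 5 h plating, then at 37 C. Beta-lactamase FRET read, 2 h RT substrate step.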

[8] = qHTS assay to identify small molecule antagonists of the peroxisome proliferator-activated receptor delta (PPARd) signaling pathway - cell viability counter screen (AID 743213); also: nearly all actives have a fitted effect of over 50% in size; also: potency is read from the fitted curve at half-maximal effect
In short: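 PPARd-bla HEK293H cells were treated with compounds plus agonist L165041 (300 nM final) for 17 h at 37 C. Viability was then read in the same wells by CellTiter-Glo luminescence after 30 min at room temperature.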

[9] = molecular target: Peroxisome proliferator-activated receptor delta (Homo sapiens) (UniProt Q03181); assay: qHTS assay to identify small molecule antagonists of the peroxisome proliferator-activated receptor delta (PPARd) signaling pathway (AID 743215; active = well fitted inhibition curve with a large enough effect in the signal ratio in the repeat runs, not every such curve was filed as active; the % refers to the signal ratio;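 also: cells stimulated with agonist L165041 at 300 nM final during compound exposure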; also: potency is read from the fitted curve at half-maximal effect)
In short: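 PPARd UAS-bla HEK293H cells were pre-incubated 5 h at 37 C, then given test compounds in DMSO plus agonist L165041 (300 nM final). After 17 h at 37 C, beta-lactamase FRET substrate was added; fluorescence read after 2 h at room temperature.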

[10] = qHTS assay to identify small molecule agonists of the farnesoid-X-receptor (FXR) signaling pathway - cell viability counter screen (AID 743218); also: nearly all actives have a fitted effect of over 45% in size; also: potency is read from the fitted curve at half-maximal effect
In short: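 FXR-UAS-bla HEK 293T cells, plated 5 h at 37 C, were exposed to compounds for 16 h at 37 C. CellTiter-Glo was then added to the same wells as the bla readout; luminescence read after 30 min at room temperature.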

[11] = molecular target: Bile acid receptor (Homo sapiens) (UniProt Q96RI1); assay: qHTS assay to identify small molecule agonists of the farnesoid-X-receptor (FXR) signaling pathway (AID 743220; active = well fitted activation curve with a large enough effect in the signal ratio in the repeat runs, not every such curve was filed as active; the % refers to the signal ratio)
Sequence of Bile acid receptor (Homo sapiens) (Q96RI1 whole entry, looked up): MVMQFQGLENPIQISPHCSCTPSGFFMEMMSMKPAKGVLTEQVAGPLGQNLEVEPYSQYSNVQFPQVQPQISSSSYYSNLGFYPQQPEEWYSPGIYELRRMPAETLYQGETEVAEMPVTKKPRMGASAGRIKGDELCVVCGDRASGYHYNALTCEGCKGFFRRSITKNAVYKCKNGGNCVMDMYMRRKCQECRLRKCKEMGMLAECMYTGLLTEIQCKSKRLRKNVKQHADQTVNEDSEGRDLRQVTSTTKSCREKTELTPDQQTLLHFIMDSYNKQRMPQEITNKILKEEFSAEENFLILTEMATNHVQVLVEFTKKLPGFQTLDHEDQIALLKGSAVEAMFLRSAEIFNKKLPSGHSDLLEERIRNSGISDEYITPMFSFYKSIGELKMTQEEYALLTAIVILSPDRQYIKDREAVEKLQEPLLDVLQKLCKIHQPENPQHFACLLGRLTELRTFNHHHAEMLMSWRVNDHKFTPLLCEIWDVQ
In short: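 Beta-lactamase reporter under UAS control in GeneBLAzer FXR HEK 293T cells (5000/well) measured with LiveBLAzer FRET substrate after 2 h at room temperature. Compound exposure lasted 16 h at 37C.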

[12] = qHTS assay to identify small molecule antagonists of the farnesoid-X-receptor (FXR) signaling pathway - cell viability counter screen (AID 743221; active = well fitted cell-killing curve with a large enough effect in the repeat runs, not every such curve was filed as active; also: nearly all actives have a fitted effect of over 50% in size; also: potency is read from the fitted curve at half-maximal effect)
In short: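 Cytotoxicity counter screen run in the FXR-bla reporter wells: HEK 293T cells exposed to compound with 50 uM (final) chenodeoxycholic acid for 16 h, 37 C, then viability measured by CellTiter-Glo luminescence after 30 min, room temperature.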

[13] = qHTS assay to identify small molecule agonists of the peroxisome proliferator-activated receptor delta (PPARd) signaling pathway - cell viability counter screen (AID 743211); also: nearly all actives have a fitted effect of over 55% in size; also: potency is read from the fitted curve at half-maximal effect
In short: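 Viability was measured as CellTiter-Glo luminescence (30 min, room temperature) in the same wells as the beta-lactamase readout. GeneBLAzer PPARd UAS-bla HEK293H cells received compound after 5 h plating and were incubated 17 h at 37 C.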

[14] = molecular target: Bile acid receptor (Homo sapiens) (UniProt Q96RI1); assay: qHTS assay to identify small molecule antagonists of the farnesoid-X-receptor (FXR) signaling pathway (AID 743217; active = well fitted inhibition curve with a large enough effect in the signal ratio in the repeat runs, not every such curve was filed as active; the % refers to the signal ratio; also: potency is read from the fitted curve at half-maximal effect)
In short: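 FXR-UAS-bla HEK 293T cells pre-incubated 5 h at 37 °C, then exposed to compounds with chenodeoxycholic acid (50 uM final) for 16 h at 37 °C. Beta-lactamase reporter read by LiveBLAzer B/G FRET substrate fluorescence after 2 h at room temperature.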

[15] = molecular target: Vitamin D3 receptor (Homo sapiens) (UniProt P11473); assay: qHTS assay to identify small molecule agonists of the vitamin D receptor (VDR) signaling pathway (AID 743222; calls by dose curve)
Sequence of Vitamin D3 receptor (Homo sapiens) (P11473 whole entry, looked up): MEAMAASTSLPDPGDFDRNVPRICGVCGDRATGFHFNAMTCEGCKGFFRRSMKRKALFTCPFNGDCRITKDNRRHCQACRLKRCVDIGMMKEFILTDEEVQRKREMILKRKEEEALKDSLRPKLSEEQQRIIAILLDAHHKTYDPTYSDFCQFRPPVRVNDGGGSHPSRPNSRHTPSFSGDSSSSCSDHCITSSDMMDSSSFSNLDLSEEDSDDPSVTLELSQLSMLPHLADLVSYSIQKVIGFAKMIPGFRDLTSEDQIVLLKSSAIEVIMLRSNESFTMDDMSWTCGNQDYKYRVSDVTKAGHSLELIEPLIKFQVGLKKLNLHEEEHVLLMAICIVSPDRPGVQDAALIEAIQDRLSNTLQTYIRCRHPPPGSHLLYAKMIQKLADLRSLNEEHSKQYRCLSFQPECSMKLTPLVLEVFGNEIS
In short: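 VDR-bla cells were plated 4 h at 37C/5% CO2, then exposed to compounds in DMSO for 16 h. After LiveBLAzer B/G FRET substrate addition and 2 h at room temperature, beta-lactamase reporter fluorescence was read.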

[16] = molecular target: Vitamin D3 receptor (Homo sapiens) (UniProt P11473); assay: qHTS assay to identify small molecule antagonists of the vitamin D receptor (VDR) signaling pathway (AID 743223; active = well fitted inhibition curve with a large enough effect in the signal ratio in the repeat runs, not every such curve was filed as active; the % refers to the signal ratio; also: potency is read from the fitted curve at half-maximal effect)
In short: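 Antagonist mode: compound added to VDR-bla cells alongside agonist 1alpha,25-dihydroxyvitamin D3 (3 nM final), incubation 16 h at 37C. Read-out is LiveBLAzer FRET fluorescence, 2 h at room temperature.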

[17] = qHTS assay for small molecule activators of the heat shock response signaling pathway (AID 743210; active = well fitted activation curve with a large enough effect in the signal ratio in the repeat runs, with a control signal flat, not every such curve was filed as active; the % refers to the signal ratio;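 also: HeLa cells with beta-lactamase reporter driven by heat shock elements; series mostly up to about 63 µM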)
In short: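 In HSE-bla HeLa cells, 5 h compound incubation (37 C) precedes addition of LiveBLAzer B/G substrate; after 2.5 h at room temperature, fluorescence intensity indicates reporter induction.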

[18] = molecular target: Peroxisome proliferator-activated receptor gamma (Homo sapiens) (UniProt P37231); assay: qHTS assay to identify small molecule agonists of the peroxisome proliferator-activated receptor gamma (PPARg) signaling pathway (AID 743094; active = well fitted activation curve with a large enough effect in the signal ratio in the repeat runs, not every such curve was filed as active; the % refers to the signal ratio)
Sequence of Peroxisome proliferator-activated receptor gamma (Homo sapiens) (P37231 whole entry, looked up): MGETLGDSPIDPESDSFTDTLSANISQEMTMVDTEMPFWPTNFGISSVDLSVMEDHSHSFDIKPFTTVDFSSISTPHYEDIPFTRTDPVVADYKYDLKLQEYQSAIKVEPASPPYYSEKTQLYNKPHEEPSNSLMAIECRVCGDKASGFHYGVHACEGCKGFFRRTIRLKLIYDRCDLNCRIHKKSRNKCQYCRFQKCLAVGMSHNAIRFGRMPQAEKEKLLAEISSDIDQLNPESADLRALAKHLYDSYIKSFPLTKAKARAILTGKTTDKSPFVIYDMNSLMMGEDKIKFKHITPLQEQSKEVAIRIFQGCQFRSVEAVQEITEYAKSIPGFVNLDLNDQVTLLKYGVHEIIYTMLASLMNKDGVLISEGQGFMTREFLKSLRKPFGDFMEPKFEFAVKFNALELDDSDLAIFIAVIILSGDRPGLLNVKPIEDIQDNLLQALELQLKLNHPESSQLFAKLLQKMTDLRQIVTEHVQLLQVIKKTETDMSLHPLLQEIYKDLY
In short: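 GeneBLAzer PPARg UAS-bla HEK293H cells carrying a stably integrated beta-lactamase reporter were pre-incubated 5 h at 37C, then exposed to compounds in DMSO for 17 h at 37C; LiveBLAzer B/G FRET substrate was added for 1 h at room temperature and fluorescence read.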

Measured: Potency

CC(C)(C)C(=O)OCOC(=O)C1N2C(=O)CC2S(=O)(=O)C1(C)C (centres undefined)
active: [9] 2.11 µM
not listed: [13] | [14] | [15] | [16] | [17] | [18]
inactive: all other assays above

CCCCCCCC/C=C/CCCCCCCC1=NCCN1CCO
inactive: [2] | [3]
active: [1] 48.6 µM | [4] 43.6 µM | [5] 24.3 µM | [6] 19.5 µM | [13] 30.9 µM | [8] 49 µM | [14] 54.9 µM | [10] 21.9 µM

Cc1[nH]cnc1C[C@H]1CCc2c(C)c3ccccc3n2C1=O
inactive: [1] | [2] | [3] | [6] | [9] | [14] | [12] | [15]
active: [4] 19 µM | [5] 53.1 µM

CN(C)c1ccc(C2(c3ccc(N(C)C)cc3)OC(=O)c3cc(N(C)C)ccc32)cc1
inactive: [1] | [2] | [3] | [4] | [5] | [6] | [8] | [10] | [12] | [16]

CC(=O)S[C@@H]1CC2=CC(=O)CC[C@]2(C)[C@H]2CC[C@@]3(C)[C@@H](CC[C@@]34CCC(=O)O4)[C@H]12
inactive: [1] | [2] | [3] | [17] | [13] | [8] | [10]

CCCC(=O)OC[C@@H](OC(=O)CCC)[C@@H](OC(=O)CCC)[C@H](Cn1c2nc(=O)[nH]c(=O)c-2nc2cc(C)c(C)cc21)OC(=O)CCC
active: [5] 26.6 µM
inactive: [1] | [2] | [18] | [4] | [13] | [10] | [12]

CC/C(=C(\c1ccc(O)cc1)c1ccc(OCCN(C)C)cc1)c1ccccc1
active: [1] 48.7 µM | [3] 54.6 µM | [4] 17.4 µM | [5] 15.4 µM | [13] 11 µM | [8] 21.9 µM | [10] 15.5 µM | [12] 24.6 µM
inactive: [2]

Clc1ccc2n[nH]nc2c1
not listed: [6] | [7] | [11] | [14] | [16] | [17] | [18]
inactive: all other assays above

CCCCCCCC[N+](CCCCCCCC)(CCCCCCCC)CCCCCCCC
active: [1] 21.6 µM | [3] 43.2 µM | [4] 10.9 µM | [5] 13.7 µM | [8] 6.9 µM | [12] 21.8 µM
inactive: [2]

CCCCN1C(=O)[C@@H]([C@H](O)C2CCCCC2)NC(=O)C12CCN(Cc1ccc(Oc3ccc(C(=O)O)cc3)cc1)CC2
active: [3] 8.63 µM
inactive: [1] | [2] | [4] | [17] | [13] | [8] | [9] | [12]

C[C@H](CCC(=O)O)[C@H]1CC[C@H]2[C@@H]3CC[C@@H]4C[C@H](O)CC[C@]4(C)[C@H]3CC[C@]12C
inactive and 54.9 µM (active): [13]
inactive and 43.6 µM (active): [12]
active: [4] 21.8 µM and 49 µM
inactive: [1] | [2] | [3] | [9] | [14]

Cc1cc(C2CCCCC2)n(O)c(=O)c1
active: [1] 12.7 µM | [13] 5.31 µM | [8] 9.44 µM
inactive: [2] | [3] | [6]

C[C@@H](NCCCc1cccc(C(F)(F)F)c1)c1cccc2ccccc12
inactive: [2] | [11]
active: [1] 21.1 µM | [3] 29.8 µM | [4] 26.6 µM | [5] 29.8 µM | [8] 26.6 µM | [9] 29.8 µM | [10] 29.8 µM

CCCCCCCC[P+](CCCCCCCC)(CCCCCCCC)CCCCCCCC
active: [1] 9.63 µM | [3] 19.2 µM | [4] 4.34 µM | [5] 10.8 µM | [13] 5.46 µM | [8] 7.71 µM | [10] 8.65 µM | [12] 17.3 µM | [16] 19.4 µM
inactive: [2]

O=S1(=O)CC(Cl)(Cl)C(Cl)(Cl)C1
active: [1] 2.17 µM | [3] 13.7 µM | [4] 5.49 µM | [5] 4.33 µM | [8] 3.89 µM | [10] 5.49 µM | [12] 9.77 µM | [16] 1.74 µM
inactive: [2] | [15]

[Cl][Bi]([Cl])([c]1ccccc1)([c]1ccccc1)[c]1ccccc1
active: [1] 7.65 µM | [3] 19.2 µM | [4] 3.45 µM | [5] 5.42 µM | [8] 4.87 µM | [10] 5.46 µM | [12] 10.9 µM
inactive: [2]
